From PubChem BioAssay (Tox21)
Inconclusive results are not listed. Entries that show only a call come without a potency. The source made the active and inactive calls. Calls follow the shape of the dose curve; as a rule, active = well fitted activation curve with a large enough effect in the repeat runs; inconclusive = weak or mixed curves, or effect the other way; inactive = no such curve, though single readings can be large or run the other way.

assay: qHTS assay to identify small molecule agonists of the estrogen related receptor signaling pathway with the pleiotropic PPARgamma coactivator (PGC) from Tox21 10K library (AID 1224842); details: PGC/ERR reporter cell line, luciferase ONE-Glo, 18 h; series mostly up to 92.4 µM; also: nearly all actives have a fitted effect of over 15% in size
Source text: National Center for Advancing Translational Sciences [NCATS] NIH Chemical Genomics Center [NCGC] U.S. Environmental Protection Agency [EPA] National Institutes of Environmental Health Sciences [NIEHS] National Toxicology Program [NTP] Assay overview: Estrogen related receptors (ERRs), the first orphan nuclear receptors discovered, play an important role in the control of cellular energy metabolism. ERRs are required for high-energy production in response to the environmental challenges. The pleiotropic PPARgamma coactivator (PGC) is a major partner of ERR and a key regulator in energy homeostasis. Together they have been implicated in the etiology of metabolic disorders such as Type 2 diabetes and metabolic syndrome. ERR-alpha was also identified as an adverse marker for breast cancer progression; ERR-alpha-positive tumors have a poor prognosis. To screen and to identify environmental compounds that perturb the PGC/ERR signaling pathways could provide valuable information for potential therapeutic or preventive measures in the treatment of metabolic disease. For identifying PGC/ERR agonists, PGC/ERR cell line (provided by NTP) has been used to screen Tox21 10K library.
Assay Protocol Summary: The PGC/ERR cells were dispensed at 2,000 cells/5 ul/well in 1536-well white plates using a Multidrop dispenser. After the assay plates were incubated at a 37 C/5% CO2 incubator for 6 hours, 23 nL of compounds dissolved in DMSO, positive and negative controls or DMSO only was transferred to the assay plate by a pin tool. The plates were incubated at 37 C for 18 hours. 4 ul/well of One-Glo reagent was added into the assay plates using a Flying Reagent Dispenser. After 30-minute incubation at room temperature, the luminescence intensity in the plates was measured using a ViewLux plate reader.
Potency is read from the fitted curve at half-maximal effect.

SMILES	Potency	activation
CC(C)(C)c1cc(CCC(=O)OCCSCCOC(=O)CCc2cc(C(C)(C)C)c(O)c(C(C)(C)C)c2)cc(C(C)(C)C)c1O	inactive	–
CSc1ccc(O)cc1C	inactive	–
O=C(CCCCCCCCc1cccnc1)N1CCC(C=C(c2ccccc2)c2ccccc2)CC1	inactive	–
CCc1c(C)cc(N)c(CC)c1N	inactive	–
O=[N+]([O-])c1ccc(O)c2ncccc12	inactive	–
CCCCCN=C(N)N/N=C/c1c[nH]c2ccc(OC)cc12	inactive	–
Nc1ccc(Oc2cccc(Oc3ccc(N)cc3)c2)cc1	inactive	–
COC(=O)c1ccc([N+](=O)[O-])cc1	inactive	–
N#Cc1nc(Cl)c(Cl)c(Cl)c1Cl	inactive	–
Cn1ccnc1	inactive	–
C=Cc1ccncc1	inactive	–
COc1cc(/C=C/C(=O)CC(=O)/C=C/c2ccc(O)c(OC)c2)ccc1O	inactive	–
CCCOC(=O)c1ccc(O)cc1	10.9 µM (active)	–
CN1CCN(c2ccccc2/C=C2\SCCN(c3ccc(Cl)c(Cl)c3)C2=O)CC1	inactive	–
CCCCCCCCCCCCN1CCCC1=O	inactive	–
Nc1ccc(F)c([N+](=O)[O-])c1	inactive	–
Oc1cccc2c(O)cccc12	inactive	–
C[C@H]1O[C@@H](O[C@H]2CC[C@@]3(C)[C@H](CC[C@@H]4[C@@H]3C[C@@H](O)[C@]3(C)[C@@H](C5=CC(=O)OC5)CC[C@]43O)C2)C[C@H](O)[C@@H]1O[C@H]1C[C@H](O)[C@H](O[C@H]2C[C@H](O)[C@H](O[C@@H]3O[C@H](CO)[C@@H](O)[C@H](O)[C@H]3O)[C@@H](C)O2)[C@@H](C)O1	inactive	–
CCC(C)(C)c1ccc(CC(C)CN2C[C@@H](C)O[C@@H](C)C2)cc1 (stereo not given in full)	inactive	–
Clc1ccc2c(Cl)ccnc2c1	inactive	–

SMILES	Potency	activation
CCOC(=O)C1=NN(c2ccc(Cl)cc2Cl)C(C)(C(=O)OCC)C1 (stereo not given)	inactive	–
Clc1nc(C(Cl)(Cl)Cl)c(Cl)c(Cl)c1Cl	inactive	–
Cc1cc(Br)ccc1NC(=O)CCl	inactive	–
C1CCSC1	inactive	–
O=S(=O)(c1ccc(OCc2ccccc2)cc1)c1ccccc1O	inactive	–
O=C(O)C[C@H](O)C[C@H](O)/C=C/c1c(C2CC2)nc2ccccc2c1-c1ccc(F)cc1	–	-0.0293% [at 19 µM] (inactive)
CCCC(C)C=O (stereo not given)	inactive	–
Oc1ccc(C2(c3ccc(O)c(C4CCCCC4)c3)CCCCC2)cc1C1CCCCC1	inactive	–
CC(C)C(=O)C(C)C	inactive	–
Clc1cccc(Cl)n1	inactive	–
Cc1cccc2c1ccc1ccccc12	inactive	–
C=CC(=O)O[C@H]1C[C@@H]2CC[C@@]1(C)C2(C)C	inactive	–
CC/C=C(\C)C=O	inactive	–
CCCCCCCCCCCCCCCCCCNC(=O)OC1CCN(C(=O)OC[C@H](COC(=O)N(Cc2cccc[n+]2CC)C(=O)c2ccccc2OC)OC)CC1	inactive	–
O[Si](c1ccccc1)(c1ccccc1)c1ccccc1	inactive	–
C=C1C(CCl)(CCl)C2(Cl)C(Cl)C(Cl)C1(Cl)C2(Cl)Cl (stereo not given)	inactive	–
CCc1cccc(CC)c1	inactive	–
Cc1ccc(S(=O)(=O)C(I)I)cc1	inactive	–
[Cl][Sc]([Cl])[Cl]	inactive	–
N#CCCOCCC#N	inactive	–
